Compound activity (PubChem)
Shown are actives, neighbours in structure and some others; about 17% of the full set was active somewhere.
ClpP mod = qHTS Assay for Activators of ClpP | ATP-dependent Clp protease proteolytic subunit (Bacillus subtilis (strain 168)), P80244 | purified B. subtilis ClpP, FRET peptide cleavage, 20 min | Potency, µM (series often up to 57.5 µM) | hit rate 1.9% among 340,000 | AID 651965, 2013; active = well fitted falling curve with a large enough effect; inconclusive = small, poorly fitted or top-dose-only effect; inactive = no such curve, though single readings can be large or run the other way; also: the source files actives as falling curves though it sought activators and does not explain the sign; nearly all actives have a fitted effect of over 65% in size
Target sequence (P80244 whole entry, looked up): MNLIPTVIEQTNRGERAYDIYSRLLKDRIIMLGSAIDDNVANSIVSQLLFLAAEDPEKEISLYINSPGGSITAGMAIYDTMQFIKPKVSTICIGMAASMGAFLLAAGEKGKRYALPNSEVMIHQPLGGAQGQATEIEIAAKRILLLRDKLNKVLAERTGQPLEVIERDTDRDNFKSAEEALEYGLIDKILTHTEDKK
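ClpP 10 microg/mL final, pH 8 Tris/KCl buffer with BSA, glycerol, Tween-20; compound pinned in; FRET-FV substrate; RT 20 min; Ex320/Em430; ΔFRET vs ADEP 5.8 microM, DMSO, no enzyme.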
TDP1 block = qHTS Assay for Inhibitors of Tyrosyl-DNA Phosphodiesterase (TDP1); recombinant TDP1, AlphaScreen DNA substrate cleavage; hit rate 0.28% among 350,000; Tyrosyl-DNA phosphodiesterase 1 (Homo sapiens), Q9NUW8; AID 485290, 2010; Potency, µM (doses to about 130 µM), hits mostly inhibitors; also: nearly all actives have a fitted effect of over 40% in size
Target sequence (Q9NUW8 whole entry, looked up): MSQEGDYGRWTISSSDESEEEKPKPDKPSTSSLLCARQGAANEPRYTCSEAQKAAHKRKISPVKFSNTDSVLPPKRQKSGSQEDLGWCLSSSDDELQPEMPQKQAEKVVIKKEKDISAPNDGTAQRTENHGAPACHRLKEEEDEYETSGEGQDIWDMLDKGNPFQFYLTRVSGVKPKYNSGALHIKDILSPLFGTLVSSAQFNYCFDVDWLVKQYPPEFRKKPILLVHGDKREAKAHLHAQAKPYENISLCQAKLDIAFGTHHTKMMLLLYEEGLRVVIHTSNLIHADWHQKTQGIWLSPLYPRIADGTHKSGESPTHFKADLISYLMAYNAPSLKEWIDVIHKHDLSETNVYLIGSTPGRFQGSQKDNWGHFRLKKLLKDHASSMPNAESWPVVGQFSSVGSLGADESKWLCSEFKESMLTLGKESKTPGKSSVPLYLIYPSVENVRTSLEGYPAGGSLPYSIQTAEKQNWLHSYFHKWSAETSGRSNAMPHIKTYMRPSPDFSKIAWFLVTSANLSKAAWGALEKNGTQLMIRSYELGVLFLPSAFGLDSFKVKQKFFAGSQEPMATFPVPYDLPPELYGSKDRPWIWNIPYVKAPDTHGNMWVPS
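Signal: AlphaScreen proximity between streptavidin donor and anti-FITC acceptor beads on intact substrate. Reaction: Tdp1 1 nM, substrate 15 nM final, 5 min RT after 15 min compound preincubation.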
TDP1 cell noCPT = qHTS for Inhibitors of human tyrosyl-DNA phosphodiesterase 1 (TDP1): qHTS in cells in absence of CPT. DT40 Tdp1-/- hTDP1 cells, no CPT, ATP luminescence, 48 h. Potency, µM (doses to about 46.2 µM), hits mostly inhibitors. hit rate 15% among 420,000. AID 686978, 2013; also: nearly all actives have a fitted effect of over 55% in size
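Camptothecin absent (DMSO only). Human TDP1-complemented DT40 knockout cells, 400 cells/well, 37 °C for minimum 48 hr; ATP measured via CellTiter-Glo, 30 min dark incubation, luminescence.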
DT40 TDP1 CPT = qHTS for Inhibitors of human tyrosyl-DNA phosphodiesterase 1 (TDP1): qHTS in cells in presence of CPT | chicken DT40 Tdp1-/-;hTDP1 cells + 20 nM CPT, ATP luminescence, 48 h | Potency, µM (highest dose often 46.2 µM), usual class: inhibitors | hit rate 12% among 420,000; also: nearly all actives have a fitted effect of over 55% in size
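Cell growth measured by CellTiter-Glo luminescence after a minimum 48 h, 37 C compound exposure with 20 nM CPT in Tdp1-knockout DT40 cells stably expressing hTDP1, seeded 400/well; qHTS titration format.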
Each line names hits and unclear results; the compound was inactive in the other large screens; ! = not active in a repeat. Unless noted, calls follow the shape of the dose curve; as a rule, active = well fitted curve in the direction sought with a large enough effect; inconclusive = small, poorly fitted or top-dose-only effect, or another doubt; inactive = no such curve, though single readings can be large; an effect the other way counts as inactive or inconclusive.

CCOC(=O)N1CCC(=NNc2ccc(S(N)(=O)=O)cc2[N+](=O)[O-])CC1	none (no result: ClpP mod)
CCCCC1(Br)C(=O)N(c2ccccc2)N(c2ccccc2)C1=O	TDP1 cell noCPT 16µM, DT40 TDP1 CPT inconclusive
CCOC(=O)c1nc(N2CCN(C(=O)OCC)CC2)c2c3c(sc2n1)CCCC3	ClpP mod inconclusive, TDP1 cell noCPT 26µM, DT40 TDP1 CPT 16µM
Cc1cc(CNC(=O)COc2cc(F)ccc2[N+](=O)[O-])c2ccccc2n1	TDP1 cell noCPT 12µM, DT40 TDP1 CPT 12µM (no result: ClpP mod)
CCOC(=O)c1cc(-c2ccccc2)n(CCC(=O)NCCc2ccccc2)c1C	TDP1 cell noCPT 16µM, DT40 TDP1 CPT 21µM
COc1ccc(C2=NN(C(C)=O)C(c3cccs3)C2)cc1OC (stereo not drawn)	none (no result: ClpP mod, TDP1 block)
CCN1CCN(CCCNC(=O)Cn2nc(C)n3nc(-c4ccccc4)cc3c2=O)CC1	none
CCc1nn(-c2ccccc2)c2nc(-c3cccc(OC)c3)c3cc(OC)c(OC)cc3c12	none
O=C(C[n+]1ccc2ccccc2c1)Nc1cc(C(F)(F)F)ccc1Cl	TDP1 cell noCPT inconclusive, DT40 TDP1 CPT 21µM
CC1=CC(C)(C(Cl)(Cl)Cl)C(C)=CC1=NO (stereo not drawn)	TDP1 cell noCPT inconclusive (no result: TDP1 block)
COc1ccc(-c2ccc(C(=O)C3CC3)cc2)cc1	none (no result: ClpP mod, TDP1 block)
COc1ccccc1N1CCN(C(=O)Cn2cnc3onc(-c4ccc(F)cc4)c3c2=O)CC1	TDP1 cell noCPT 23µM, DT40 TDP1 CPT inconclusive
CC(C)(C)C(=O)N1CCN(c2ccc3c(c2)C2CC3CCN2C(=O)OCc2ccccc2)CC1 (stereo not drawn)	TDP1 cell noCPT inconclusive, DT40 TDP1 CPT inconclusive (no result: TDP1 block)
Cn1c(=O)[nH]c(=O)c2c1nc(N1CCCCCC1)n2CCOc1ccccc1	TDP1 cell noCPT 23µM (no result: ClpP mod)
O=C(CSc1nnc(-c2cccc(F)c2)o1)N1CCCC1	none (no result: ClpP mod, TDP1 block)
CCN1C[C@@H]2[C@@H]3C(=O)N(Cc4ccccc4)C(=O)[C@@H]3[C@](CC)(C(=O)OC)N2C1=NC	none (no result: TDP1 block)
C=C(C)CN(CC)C(=O)CSc1ccc(S(=O)(=O)N2CCN(C)CC2)cn1	none
Cc1ccc(C(=O)Nc2nc3ccc(S(C)(=O)=O)cc3s2)o1	TDP1 cell noCPT 12µM, DT40 TDP1 CPT 10µM
O=c1cc(-c2ccc(F)cc2)nc(SCc2nc(-c3cccc(Cl)c3)no2)[nH]1	TDP1 cell noCPT inconclusive
CC1(C)C(=O)N(c2ccccc2Cl)C(=O)c2ccccc21	TDP1 cell noCPT inconclusive (no result: ClpP mod)
CC/C(=C(\c1ccccc1)c1ccc(OCCN(C)C)cc1)c1ccc(O)cc1	none (no result: ClpP mod, TDP1 cell noCPT, DT40 TDP1 CPT)
O=C1Nc2ccc(Br)cc2/C1=C/C(=O)c1ccccc1	TDP1 cell noCPT 4.6µM, DT40 TDP1 CPT 5.8µM (no result: TDP1 block)
CCCOc1ccc(CNC(=O)Cn2ncn3c(cc4sc(CC)cc43)c2=O)cc1	TDP1 cell noCPT inconclusive, DT40 TDP1 CPT inconclusive
COc1cc(C2c3cc4c(cc3OC(N3CCCC3)C2C)OCO4)cc(OC)c1O (stereo not drawn)	TDP1 cell noCPT 16µM, DT40 TDP1 CPT inconclusive (no result: TDP1 block)
O=C(Nc1cccn(Cc2ccccc2)c1=O)NC1CCCCC1	ClpP mod 20µM
COc1ccnc(Oc2ccc(F)cc2)c1C(=O)N/C=N/OCc1cccc(F)c1	none (no result: ClpP mod)
Cc1cc([N+](=O)[O-])ccc1N(C)C	none
O=c1[nH]c2cc3c(cc2cc1CN(CCCO)Cc1nnnn1Cc1ccc(F)cc1)OCO3	ClpP mod 31.6µM, TDP1 cell noCPT 11.6µM, DT40 TDP1 CPT inconclusive
O=C(NCc1ccccc1)c1cc(C2CCCN(S(=O)(=O)c3cccs3)C2)on1 (stereo not drawn)	TDP1 cell noCPT inconclusive, DT40 TDP1 CPT inconclusive (no result: TDP1 block)
COC(=O)[C@@]1(Cc2ccc(OC)cc2)[C@H]2c3cc(C(=O)N(C)C)n(CCN4CNCC4=O)c3C[C@H]2CN1C(=O)c1ccccc1	none (no result: ClpP mod, TDP1 cell noCPT, DT40 TDP1 CPT)
Cc1nc2c(-c3ccccc3)c(C)nn2c(C)c1CCC(=O)NC(C)CCc1ccco1 (stereo not drawn)	TDP1 cell noCPT 9.2µM, DT40 TDP1 CPT 12µM
CCc1nc2ccc(C(=O)Nc3cccc(OCC(=O)N(C)C)c3)cn2c1N(C)Cc1cc2ccccc2s1	TDP1 cell noCPT 16µM, DT40 TDP1 CPT 16µM (no result: TDP1 block)
COc1ccc2noc3c2c1C(=O)c1ccccc1-3	TDP1 cell noCPT 18µM, DT40 TDP1 CPT 15µM (no result: TDP1 block)
CC1C(O)=C(c2nc3ccccc3[nH]2)C(=N)N1c1ccccc1 (stereo not drawn)	TDP1 cell noCPT 21µM, DT40 TDP1 CPT inconclusive
O=C(Cn1ncc(Cl)c(Cl)c1=O)N1CCN(S(=O)(=O)c2ccc3ccccc3c2)CC1	TDP1 cell noCPT 4.6µM, DT40 TDP1 CPT 2.9µM (no result: ClpP mod)
O=C1CCCCCC1C1(O)C(=O)Nc2ccccc21 (stereo not drawn)	ClpP mod 11.2µM
CC1CCN(C(=O)C2CCC(=O)N(Cc3ccc(Cl)cc3)C2)CC1 (stereo not drawn)	none
O=c1ccn(Cc2ccccc2)c2ccccc12	TDP1 cell noCPT 13µM, DT40 TDP1 CPT 12µM
COC(=O)N/N=C/c1ccc([N+](=O)[O-])s1	TDP1 cell noCPT 15µM, DT40 TDP1 CPT 13µM
CCOc1ccc(NC(=O)c2cccc3ccccc23)cc1	TDP1 cell noCPT 8.2µM, DT40 TDP1 CPT 12µM
CCOc1ccc(NC(=O)c2cc3ccccc3cc2O)cc1	TDP1 cell noCPT inconclusive, DT40 TDP1 CPT inconclusive (no result: TDP1 block)
C=C(C)CSc1[nH]c(=O)cc(C)c1C#N	none (no result: ClpP mod)
CCOC(=O)NN1C(=O)c2ccccc2NC1c1ccc(OC)cc1 (stereo not drawn)	ClpP mod 31.6µM, TDP1 cell noCPT inconclusive, DT40 TDP1 CPT inconclusive
Cc1cc(C)cc(N(C(=O)Cc2cccs2)C(C(=O)NC2CCCC2)c2ccc(C)o2)c1 (stereo not drawn)	TDP1 cell noCPT inconclusive, DT40 TDP1 CPT inconclusive
CS(=O)(=O)CCCCN=C=S	TDP1 cell noCPT 18µM, DT40 TDP1 CPT inconclusive (no result: ClpP mod)
Cc1nnc(SCC(=O)NC(=O)Nc2ccc3c(c2)OCCO3)n1N	none
CCc1ccc(NC(=O)CSc2nc3ccccc3nc2N2CCCC2)cc1	TDP1 cell noCPT 4.61µM, DT40 TDP1 CPT 10.3µM (no result: TDP1 block)
COc1ccccc1/C=N/NC(=O)c1[nH]c(C)c(C(=O)N/N=C/c2ccccc2OC)c1C	none
CN(C(=O)CN1C(=O)/C(=C/c2ccccc2Cl)SC1=S)C1CCS(=O)(=O)C1 (stereo not drawn)	TDP1 cell noCPT inconclusive, DT40 TDP1 CPT 16.4µM
COc1cc(Nc2ccc(S(N)(=O)=O)cc2)c([N+](=O)[O-])nc1[N+](=O)[O-]	TDP1 cell noCPT inconclusive, DT40 TDP1 CPT 16.4µM (no result: TDP1 block)
COc1ccc(OCC(=O)Nc2ccc3c(c2)nc(CCN2CCN(c4ccccn4)CC2)n3C)cc1	TDP1 cell noCPT inconclusive, DT40 TDP1 CPT 18µM (no result: TDP1 block)
Cc1ccc(C(=O)N2CCN(c3cccc(C)c3C)CC2)cc1S(=O)(=O)N1CCOCC1	TDP1 cell noCPT 23.1µM, DT40 TDP1 CPT 16.4µM
CCCCN(Cc1ccccc1)C(=O)C1CCC(=O)N(CCc2ccccn2)C1 (stereo not drawn)	none
